Assay results from PubChem BioAssay (NCATS).
Results filed as inconclusive are left out. A call without a number means that no potency is given here. Unmarked numbers belong to inactive results. Calls of active or inactive are those of the source. The call rests on the fitted dose curve; in most records, active means well fitted curve in the direction sought with a large enough effect; inconclusive means small, poorly fitted or top-dose-only effect, or another doubt; inactive means no such curve, though single readings can be large; an effect the other way counts as inactive or inconclusive.

Assays:
[1] = molecular target: Aldehyde dehydrogenase, mitochondrial (Homo sapiens) (UniProt P05091); experiment: qHTS for Inhibitors of the Aldehyde Dehydrogenase Family (ALDH2) Primary screen (AID 2061308); details: ALDH2 enzyme inhibition qHTS, 1536-well; series mostly up to 56 µM; further: nearly all actives have a fitted effect of over 55% in size
[2] = molecular target: Retinaldehyde dehydrogenase 3 (Homo sapiens) (UniProt P47895); experiment: qHTS for Inhibitors of the Aldehyde Dehydrogenase Family (ALDH1A3) Primary screen (AID 2061315); details: ALDH inhibition qHTS; series mostly up to 56 µM

SMILES | Potency [1] | Potency [2] | activity change, negative = inhibition [1] | activity change, negative = inhibition [2]
Oc1cccc2cc(N3CCNCC3)cnc12 | inactive | inactive |  | 
CCOC(=O)C1CCN(C(=O)C2(NC(=O)Nc3ccccc3Cl)CCCC2)CC1 | inactive | inactive |  | 
Cc1cc(-c2nnc3n2CCCCC3)c(C)n1-c1ccc(C(C)(C)C)cc1 | inactive | inactive |  | 
CCOc1ccc(CCNC(=O)c2cc3ccncc3n2Cc2cccc(C)c2)cc1OCC | inactive | inactive |  | 
C[C@H]1CC[C@@H]2[C@@H](C)[C@H]3[C@H](C[C@H]4[C@@H]5CC=C6CC(O[C@@H]7O[C@H](CO)[C@@H](O)[C@H](O[C@@H]8O[C@H](CO)[C@@H](O)[C@H](O)[C@H]8O)[C@@H]7O[C@@H]7O[C@@H](C)[C@H](O)[C@@H](O)[C@H]7O)CC[C@]6(C)[C@H]5CC[C@]34C)N2C1 (stereo partly specified) | inactive | inactive |  | 
COCC1OC(=O)c2coc3c2C1(C)C1=C(C3=O)C2CCC(=O)C2(C)CC1O (stereo unspecified) | inactive | inactive |  | 
Fc1cc(F)c2c(c1)C1C=CCC1C(c1cccnc1)N2 (stereo unspecified) | inactive | inactive |  | 
CCCc1ccc(NC(=O)c2ccc3c(c2)NC(=O)CS3)cc1 | inactive | inactive |  | 
O=S(=O)(Nc1nccs1)c1ccc(NCc2cccc(F)c2O)cc1 | inactive | inactive |  | 
CCOc1ccc(CCNC(=O)c2cc3ccccc3n2Cc2ccccn2)cc1OCC | inactive | inactive |  | 
COC(=O)c1ccc(O)c2ncc(N3CCN(C)CC3)cc12 | inactive | inactive |  | 
CC[C@H](C)[C@H](NC(=O)[C@H]1CCCCN1C)C(=O)N(COC(=O)CC(C)C)[C@H](C[C@@H](OC(C)=O)c1nc(C(=O)N[C@@H](Cc2ccc(O)cc2)C[C@H](C)C(=O)O)cs1)C(C)C |  |  | -2.41% [at 1.12 µM] | 6.02% [at 1.12 µM]
O=S(=O)(Nc1cccc2ccncc12)c1ccc(NCc2cccc(Cl)c2O)cc1 | inactive | inactive |  | 
CC(=O)OC1CC(O)C2(C)C(CC(OC(C)=O)C3(C)C2CCC2(C)C(c4ccoc4)C(=O)C4OC423)C1(C)C (stereo unspecified) | inactive | inactive |  | 
CC1=C(C(=O)Nc2nccs2)C(c2ccccc2Br)N=C(Nc2nc3ccccc3o2)N1 (stereo unspecified) | inactive | inactive |  | 
C[C@]12CC[C@@H](O)C[C@@H]1CC[C@@H]1[C@@H]2CC[C@]2(C)C(=O)[C@@H](Br)C[C@@H]12 | inactive | inactive |  | 
Cn1cc(Cl)c(C2N=C(Nc3nc4ccccc4o3)NC3=C2C(=O)CCC3)n1 (stereo unspecified) | inactive | inactive |  | 
C=C(CO)[C@@]12O[C@@H]1[C@@]1(C)C(=CC2=O)CC[C@@H](O)[C@@H]1C | inactive | inactive |  | 
CO[C@H]1C[C@H](O[C@H]2CC[C@]3(CO)[C@H]4CC[C@]5(C)[C@@H](C6=CC(=O)OC6)CC[C@]5(O)[C@@H]4CC[C@]3(O)C2)O[C@H](C)[C@H]1O | inactive | inactive |  | 
C[C@]12CC[C@H](O)C[C@H]1CC[C@@H]1[C@@H]2[C@H](O)C[C@]2(C)[C@@H](c3ccc(=O)oc3)CC[C@]12O | inactive | inactive |  | 
Cc1cc(-c2nnc3n2CCCCC3)c(C)n1-c1ccc(Cl)cc1 | inactive | inactive |  | 
COc1cccc(CNc2ccc(S(=O)(=O)Nc3ccc4ccccc4c3)cc2)c1O | inactive | inactive |  | 
CCOc1ccc(CCNC(=O)c2cc3ccccc3n2Cc2cccc(C)c2)cc1OCC | inactive | inactive |  | 
CCCCCOc1cc2c(cc1-c1cc(/C=C/C(=O)O)ccc1O)C(C)(C)CCC2(C)C | inactive | inactive |  | 
C[C@]12CC[C@@H](O[C@@H]3O[C@H](CO)[C@@H](O)[C@H](O)[C@H]3O)C[C@@]1(O)CCC1C2CC[C@]2(C)[C@@H](C3=CC(=O)OC3)CC[C@]12O (stereo partly specified) | inactive | inactive |  | 
Cc1cccc(NC(=O)N[C@H]2CN(C)c3ccccc3C(c3ccccc3)=N2)c1 | inactive | inactive |  | 
C[C@@H]1[C@H](O)[C@@H](C)/C=C/C=C/CC/C=C/C=C/C=C/C=C/[C@H](O[C@H]2O[C@@H](C)[C@H](O)[C@@H](N)[C@H]2O)C[C@@H]2O[C@](O)(C[C@@H](O)[C@H](O)CC[C@@H](O)C[C@@H](O)C[C@@H](O)CC(=O)O[C@H]1C)C[C@H](O)[C@H]2C(=O)O | inactive | inactive |  | 
C[C@@H]1C(=O)O[C@H]2[C@H](O)[C@@]34[C@@H]5OC(=O)[C@@]3(O[C@@H]3OC(=O)[C@@H](O)[C@@]34[C@H](C(C)(C)C)[C@H]5O)[C@@]12O | inactive | inactive |  | 
